Source: PubChem BioAssay
CYP2C9 inh = human CYP2C9 inhibition; inhibition, % at 5 µM; 96,000 tested, 20% active; CYP2C9 Supersomes, luciferin-H conversion, luminescence; AID 777;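 active = blocking of liver enzyme CYP2C9 beyond about 50% at 5 µM, limit read from the data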
Target sequence (P11712 whole entry, looked up): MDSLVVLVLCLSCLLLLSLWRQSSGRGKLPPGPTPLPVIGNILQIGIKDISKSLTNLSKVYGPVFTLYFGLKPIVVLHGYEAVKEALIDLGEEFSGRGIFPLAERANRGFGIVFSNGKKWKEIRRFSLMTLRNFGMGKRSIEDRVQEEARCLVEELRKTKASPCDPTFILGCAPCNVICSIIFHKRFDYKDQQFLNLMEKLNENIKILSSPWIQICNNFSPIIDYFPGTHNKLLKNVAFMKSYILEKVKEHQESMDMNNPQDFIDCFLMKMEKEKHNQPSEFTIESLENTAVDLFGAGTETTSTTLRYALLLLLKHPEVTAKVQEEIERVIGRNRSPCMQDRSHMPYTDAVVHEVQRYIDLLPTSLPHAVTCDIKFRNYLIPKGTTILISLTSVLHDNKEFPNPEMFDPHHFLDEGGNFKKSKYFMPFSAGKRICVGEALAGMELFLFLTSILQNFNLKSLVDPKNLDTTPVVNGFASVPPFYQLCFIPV
CYP2C19 inhib = inhibitors of human CYP2C19 | AID 778 | CYP2C19 Supersomes, luciferin-H EGE luminescence, 30 min | inhibition, % at 5 µM | P33261 | 96,000 tested, 21% active;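 active = CYP2C19 inhibition above a set limit at 5 µM in the primary screen, cut at about 50% in these data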;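 also: plate controls were negative control wells for no effect and 2.5 mM tranylcypromine positive control for full effect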
Pyk2 oligo antag = blocks oligomerization of human Pyk2 in cells | Q293 cells, Pyk2 FERM NanoBiT luminescence; active compounds read low | AID 1347419 | 99,000 tested, 0.83% active | z-score (the deposit names both 25 µM and 10 µM);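 active = Z-score of -3 or lower, scaled per plate to the spread of control and sample wells; inactive = z-score above -3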;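 also: negative z-score means lost luminescence so less FERM oligomerization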
CYP2C9 activ = activators of human CYP2C9; P11712; recombinant CYP2C9, luciferin-H conversion, luminescence; active compounds read high; factor 1 = untreated enzyme, 0 = blocked; activation factor at 5 µM; 96,000 tested, 1.4% active;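 active = activation factor of 2 or more for CYP2C9 at a 5 µM dose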;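 also: 0 = sulfaphenazole-blocked wells and 1 = vehicle-only wells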
CYP2C19 activ = cytochrome P450 2C19 (human) activation. recombinant CYP2C19, luciferin-H EGE luminescence; active compounds read high; 0 = fully inhibited enzyme, 1 = untreated enzyme. activation factor at 5 µM. 96,000 tested, under 10 active. AID 1025;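 active = activation factor of at least 2 at 5 µM in the primary screen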;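 also: 0 = wells with 2.5 mM tranylcypromine and 1 = vehicle-only wells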
Numbers without * were called inactive. Hits are enriched below; roughly 28% of the tested compounds scored in any of these assays.

For COc1ccc(Cl)cc1Nc1nc(-c2sc(NC(=O)C(C)(C)C)nc2C)cs1 the results were CYP2C9 inh 30, CYP2C19 inhib 2, CYP2C9 activ 0.7 and CYP2C19 activ 1.
`COC(=O)[C@H](CCSC)NC(=O)Nc1ccc(C)cc1C` gave CYP2C9 inh 24, CYP2C19 inhib 52*, Pyk2 oligo antag -0.41, CYP2C9 activ 0.8 and CYP2C19 activ 0.5.
Cc1ccc(Cl)c2c1NC(=O)C2(O)CC(=O)c1ccc(Br)cc1 (stereo not drawn) was read as CYP2C9 inh 4, CYP2C19 inhib 61*, Pyk2 oligo antag 0.53, CYP2C9 activ 1 and CYP2C19 activ 0.4.
O=C(CCNC(=O)Cn1cnc2ccccc2c1=O)NCC1COc2ccccc2O1 (stereo not drawn) was read as CYP2C9 inh 28, CYP2C19 inhib 14, Pyk2 oligo antag 0.32, CYP2C9 activ 0.7 and CYP2C19 activ 0.9.
For COc1ccc(C2C(=O)N(C3CCCCC3)CC(=O)N2Cc2ccco2)cc1 (stereo not drawn) the results were CYP2C9 inh 14, CYP2C19 inhib 20, Pyk2 oligo antag 0.32, CYP2C9 activ 0.9 and CYP2C19 activ 0.8.
Screening COC(=O)c1ccccc1NC(=O)CCS(=O)(=O)c1ccc(Br)s1 returned CYP2C9 inh -6, CYP2C19 inhib 62*, Pyk2 oligo antag -0.12, CYP2C9 activ 1.1 and CYP2C19 activ 0.4.
Screening Cc1cc(C(=O)N(C)Cc2ccc(Br)cc2)no1 returned CYP2C9 inh 31, CYP2C19 inhib 92*, Pyk2 oligo antag 0.34, CYP2C9 activ 0.7 and CYP2C19 activ 0.1.
`COc1cc(C(=O)NCc2cn3ccsc3n2)cc(OC)c1OC` gave Pyk2 oligo antag -0.39.
For COC(=O)C(F)(F)Sc1c(C)[nH]c2ccccc12 the results were Pyk2 oligo antag 0.79.
CCOC(=O)c1oc2nc(CC(C)C)c3c(c2c1N)CCC3 was read as CYP2C9 inh -9, CYP2C19 inhib 23, Pyk2 oligo antag -0.65, CYP2C9 activ 1.1 and CYP2C19 activ 0.8.
Cc1nnc(SCC(=O)NCc2ccco2)n1Cc1ccccc1 was read as CYP2C9 inh -5, CYP2C19 inhib -5, Pyk2 oligo antag -0.33, CYP2C9 activ 1.1 and CYP2C19 activ 1.1.
`Cc1c(NC(C)c2cc(Cl)ccc2O)c(=O)n(-c2ccccc2)n1C` (stereo not drawn) gave CYP2C9 inh 68*, CYP2C19 inhib 96*, Pyk2 oligo antag 1.6, CYP2C9 activ 0.3 and CYP2C19 activ 0.
`CCOC(=O)c1ccc(NC(=O)CSc2nnc(-c3cccs3)n2CC)cc1` gave CYP2C9 inh 13, CYP2C19 inhib 13, Pyk2 oligo antag -1.2, CYP2C9 activ 0.9 and CYP2C19 activ 0.9.
Screening COc1ccc2c(c1)CCc1c(C(=O)N3CCOCC3)noc1-2 returned CYP2C9 inh -9, CYP2C19 inhib 20, Pyk2 oligo antag -0.78, CYP2C9 activ 1.1 and CYP2C19 activ 0.8.
Screening O=S(=O)(Nc1nc2ccccc2s1)c1ccc(Cl)s1 returned CYP2C9 inh 95*, CYP2C19 inhib 65*, Pyk2 oligo antag -1.7, CYP2C9 activ 0 and CYP2C19 activ 0.3.
`CS(=O)(=O)N(Cc1ccc(C(=O)NCCSCc2ccco2)cc1)c1ccccc1` gave CYP2C9 inh 85*, CYP2C19 inhib 55*, Pyk2 oligo antag 1.5, CYP2C9 activ 0.2 and CYP2C19 activ 0.4.
O=C1c2ccccc2C(Nc2ccc(F)c(Cl)c2)N1c1ccccn1 (stereo not drawn) was read as CYP2C9 inh 8, CYP2C19 inhib 37, CYP2C9 activ 0.9 and CYP2C19 activ 0.6.
COc1cccc(C2=NOC(C(=O)NCCCn3ccnc3)C2)c1 (stereo not drawn) was read as CYP2C9 inh 82*, CYP2C19 inhib 95*, Pyk2 oligo antag 0.74, CYP2C9 activ 0.2 and CYP2C19 activ 0.
For COc1ccc(-c2nnc(SCc3ccccc3F)o2)cc1 the results were CYP2C9 inh 5, CYP2C19 inhib 30, Pyk2 oligo antag -1.4, CYP2C9 activ 0.9 and CYP2C19 activ 0.7.
Screening CCN=C1SC(CC(=O)NCCc2ccc(OC)cc2)C(=O)N1CC (stereo not drawn) returned CYP2C9 inh 51*, CYP2C19 inhib 48, Pyk2 oligo antag 0.63, CYP2C9 activ 0.5 and CYP2C19 activ 0.5.
`Cc1cccc(CN(CC(=O)N/N=C/c2cccs2)S(=O)(=O)c2ccc(Cl)cc2)c1` gave CYP2C9 inh 70*, CYP2C19 inhib 74*, Pyk2 oligo antag -1.8, CYP2C9 activ 0.3 and CYP2C19 activ 0.3.
For O=C(NC1CCCCC1)NC1CC2CCC(C1)N2Cc1nnnn1Cc1ccc2c(c1)OCO2 (stereo not drawn) the results were CYP2C9 inh 6, CYP2C19 inhib 20, Pyk2 oligo antag -0.33, CYP2C9 activ 0.9 and CYP2C19 activ 0.8.
`c1ccc(C(Cc2nc(-c3cccnc3)no2)c2ccccc2)cc1` gave CYP2C9 inh 53*, CYP2C19 inhib 97*, Pyk2 oligo antag -1.8, CYP2C9 activ 0.5 and CYP2C19 activ 0.
`COc1ccccc1N1CCN(S(=O)(=O)c2ccc(Br)s2)CC1` gave CYP2C9 inh 29, CYP2C19 inhib 29, Pyk2 oligo antag -0.73, CYP2C9 activ 0.7 and CYP2C19 activ 0.7.
Cc1c(-c2ccccc2)sc(N)c1C(=O)N1CCOCC1 was read as CYP2C9 inh 86*, CYP2C19 inhib 88*, Pyk2 oligo antag -1.6, CYP2C9 activ 0.1 and CYP2C19 activ 0.1.
`FC(F)(F)c1ccc(CSc2nccn2-c2ccccc2)cc1` gave CYP2C9 inh 88*, CYP2C19 inhib 82*, Pyk2 oligo antag -2.2, CYP2C9 activ 0.1 and CYP2C19 activ 0.2.
COc1ccc(CCCNC(=O)CC#N)cc1OC was read as CYP2C9 inh -4, CYP2C19 inhib 2, Pyk2 oligo antag 0.31, CYP2C9 activ 1 and CYP2C19 activ 1.
Screening Cc1cc(C=O)c(C)n1-c1ccc(N2CCCCC2)c([N+](=O)[O-])c1 returned Pyk2 oligo antag -0.25.
Screening Cc1cc(N)ccc1N1CCCC1 returned CYP2C9 inh -2, CYP2C19 inhib 14, Pyk2 oligo antag -0.69, CYP2C9 activ 1 and CYP2C19 activ 0.9.
`CCOc1cc(CNCc2ccncc2)cc(Br)c1OCc1ccccc1F` gave CYP2C9 inh 91*, CYP2C19 inhib 85*, Pyk2 oligo antag 1.3, CYP2C9 activ 0.1 and CYP2C19 activ 0.1.
`COc1ccc(Cn2c(CCC(=O)Nc3ccc(CC#N)cc3)nc3cccnc32)cc1` gave CYP2C9 inh 12, CYP2C19 inhib 4, Pyk2 oligo antag -0.61, CYP2C9 activ 0.9 and CYP2C19 activ 1.
O=S(=O)(NCc1cc(-c2ccc(Cl)cc2)no1)c1ccccc1 was read as CYP2C9 inh 21, CYP2C19 inhib 46, Pyk2 oligo antag 0.87, CYP2C9 activ 0.8 and CYP2C19 activ 0.5.
Screening CCN(CC(=O)NC1CCS(=O)(=O)C1)C(=O)C(c1ccccc1)c1ccccc1 (stereo not drawn) returned CYP2C9 inh 7, CYP2C19 inhib 5, Pyk2 oligo antag 0.37, CYP2C9 activ 0.9 and CYP2C19 activ 1.
`Cc1ccc[n+](C(C)C(=O)Nc2ccc(C)c([N+](=O)[O-])c2)c1` (stereo not drawn) gave CYP2C9 inh -20, CYP2C19 inhib -15, Pyk2 oligo antag 0.91, CYP2C9 activ 1.2 and CYP2C19 activ 1.1.
